{"source": "PubChem BioAssay (NCATS)", "note": "Unmarked numbers belong to inactive results. Calls come from the whole dose curve; as a rule, active = well fitted inhibition curve with a large enough effect; inconclusive = small, poorly fitted or top-dose-only effect; inactive = no such curve, though single readings can be large or run the other way. % is set by controls: 0 for no effect and ±100 for the full control effect."}
{"biological_target": "Single-stranded DNA cytosine deaminase (Homo sapiens) (UniProt Q9GZX7)", "sequence (Q9GZX7 whole entry, looked up)": "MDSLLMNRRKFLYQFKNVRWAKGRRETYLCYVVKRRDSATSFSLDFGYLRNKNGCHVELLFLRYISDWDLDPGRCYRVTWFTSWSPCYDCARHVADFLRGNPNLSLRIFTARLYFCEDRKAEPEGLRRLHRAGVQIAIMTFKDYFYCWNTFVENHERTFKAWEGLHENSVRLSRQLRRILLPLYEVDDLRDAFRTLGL", "assay": "Validation qHTS assay for inhibitors of Activation Induced Cytidine Deaminase (AID): AID signal (AID 1347429)", "details": "Recombinant AID, FRET ssDNA deamination with UDG, fluorescence; series mostly up to 115 µM; activity change, negative = inhibition: at the top concentration", "method_in_brief": "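AID and UDG were combined and compounds added at final up to 114 uM, then DJC20/DJC23 FRET substrate was added for 4 hr at room temperature. NaOH was then added for 30 min before fluorescence was read at 540/590 nm.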", "units": {"activity change, negative = inhibition": "%"}}
{"smiles": "O=S(=O)(c1cccc2c(I)cccc12)N1CCCNCC1", "activity change, negative = inhibition": 35.6}
{"smiles": "NCCCCC(=O)O", "activity change, negative = inhibition": 9.17}
{"smiles": "NC(=O)C1=CN(C2OC(COP(=O)(O)OP(=O)(O)OC[C@H]3O[C@@H](n4cnc5c(N)ncnc54)[C@H](OP(=O)(O)O)[C@@H]3O)C(O)C2O)C=CC1", "note": "(some centres undefined)", "activity change, negative = inhibition": 61.2}
{"smiles": "CCCCCCCC/C=C\\CCCCCCCC(=O)NCCO", "activity change, negative = inhibition": -1.69}
{"smiles": "C[N+](C)(C)CCOP(=O)(O)OP(=O)([O-])OC[C@H]1O[C@@H](n2ccc(N)nc2=O)[C@H](O)[C@@H]1O", "activity change, negative = inhibition": 19.3}
{"smiles": "O=[N+]([O-])c1ccc2c(c1)S(=O)(=O)C=C2", "activity change, negative = inhibition": 8.9}
{"smiles": "CC(C)NC[C@@H](O)c1ccc(O)c(O)c1", "activity change, negative = inhibition": 43.4}
{"smiles": "NC[C@H]1O[C@@H](n2cnc3c(N)ncnc32)[C@H](O)[C@@H]1O", "activity change, negative = inhibition": 15.3}
{"smiles": "COc1ccc(/C=C/C(=O)Nc2ccccc2C(=O)O)cc1OC", "activity change, negative = inhibition": -1.45}
{"smiles": "C[N+]1(C)CCC(OC(=O)C(c2ccccc2)c2ccccc2)CC1", "activity change, negative = inhibition": 13}
{"smiles": "CN(C)c1ccc(/C=C2\\C(=O)Nc3ccccc32)cc1", "activity change, negative = inhibition": 38.6}
{"smiles": "O=C(/C=C/c1ccc(O)cc1)c1ccc(O)cc1O", "activity change, negative = inhibition": 25.7}
{"smiles": "NS(=O)(=O)C#Cc1ccccc1", "activity change, negative = inhibition": 12}
{"smiles": "Cc1cc(NC2CCCCC2)nc(-n2nc(C)cc2C)n1", "activity change, negative = inhibition": 6.36}
{"smiles": "Cc1cc(NC(=O)Nc2ccc3c(ccn3C)c2)sn1", "activity change, negative = inhibition": 65.3}
{"smiles": "Oc1cc2c(cc1O)CN(C(=S)NCCc1ccc(Cl)cc1)CCC2", "activity change, negative = inhibition": 2.9}
{"smiles": "O=C(c1cc(O)c(O)c([N+](=O)[O-])c1)c1ccccc1F", "activity change, negative = inhibition": -7.15}
{"smiles": "CC(C)NC[C@H](O)COc1cccc2[nH]ccc12", "activity change, negative = inhibition": 213}
{"smiles": "O=C(Nc1ccccc1)c1cc([N+](=O)[O-])ccc1Cl", "activity change, negative = inhibition": -4.5}
